From PubChem BioAssay (Tox21)
Inconclusive results are not listed. Active and inactive are the calls of the source. Unless noted, the call rests on the fitted dose curve; in most records, active means well fitted curve in the direction sought with a large enough effect in the repeat runs; inconclusive means weak or mixed curves; inactive means no such curve, though single readings can be large; an effect the other way counts as inactive or inconclusive.

Tests used:
[1] = qHTS assay to identify small molecule agonists of the NFkB signaling pathway - cell viability counter screen (AID 1159515; calls by dose curve; further: series mostly up to about 61 µM; on the % scale 0 is the no-effect control and ±100 the full control effect; nearly all actives have a fitted effect of over 55% in size)
How it was run: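 NFkB-bla ME-180 cells, 2,000/well, plated overnight at 37 C; compound added for 5 hr at 37 C. Viability read in the same wells as the bla reporter, by CellTiter-Glo luminescence after 30 min at room temperature.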

[2] = qHTS assay to identify small molecule agonists of the endoplasmic reticulum stress response signaling pathway (AID 1159516; active means well fitted activation curve with a large enough effect in the signal ratio in the repeat runs, not every such curve was filed as active; the % refers to the signal ratio; further: on the % scale 0 is the no-effect control and ±100 the full control effect)
How it was run: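 CellSensor ESRE-bla HeLa cells, 1,500 per well, plated overnight, then exposed to compounds for 5 hr at 37 C. Beta-lactamase reporter read with LiveBLAzer B/G FRET substrate after 2 hr at room temperature, 405 nm excitation, 460 and 530 nm emission.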

[3] = qHTS assay to identify small molecule agonists of the endoplasmic reticulum stress response signaling pathway - cell viability counter screen (AID 1159517; calls by dose curve;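 further: HeLa cells carrying an ER stress response element beta-lactamase reporter; series mostly up to about 61 µM; on the % scale 0 is the no-effect control and ±100 the full control effect; nearly all actives have a fitted effect of over 50% in size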)
How it was run: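 ESRE-bla HeLa cells, 1,500 per well, seeded overnight then treated with compounds for 5 hr at 37 C. After the beta-lactamase read, viability in the same wells is measured by CellTiter-Glo luminescence after 30 min at room temperature.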

[4] = qHTS assay to identify small molecule antagonists of the retinoid-related orphan receptor gamma (ROR-gamma) signaling pathway - cell viability counter screen (AID 1159520); further: on the % scale 0 is the no-effect control and ±100 the full control effect; nearly all actives have a fitted effect of over 50% in size
How it was run: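 Tet-on ROR gamma CHO cells were given compounds for 2 hr, then doxycycline hyclate at 1 uM final, and incubated 16 hr at 37 C. Viability was measured as ATP content by CellTiter-Glo luminescence.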

[5] = molecular target: Nuclear receptor ROR-gamma (Homo sapiens) (UniProt P51449); experiment: qHTS assay to identify small molecule antagonists of the retinoid-related orphan receptor gamma (ROR-gamma) signaling pathway (AID 1159521;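 further: CHO cells with doxycycline inducible ROR-gamma driving an RORE luciferase reporter; top concentration of the series differs between compounds; on the % scale 0 is the no-effect control and ±100 the full control effect; nearly all actives have a fitted effect of over 50% in size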)
How it was run: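 RORγ antagonism is scored from reduced reporter luminescence in Tet-on CHO cells. Induction used 1 uM final doxycycline hyclate for 16 h at 37 C, following a 2 h compound exposure.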

[6] = qHTS assay to identify small molecule agonists of the AP-1 signaling pathway - cell viability counter screen (AID 1159525; calls by dose curve; further: nearly all actives have a fitted effect of over 55% in size)
How it was run: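 AP-1-bla ME-180 cells in Opti-MEM with 0.5% dialyzed FBS, compound exposure 5 h at 37 C in 15-point titration. Viability read in the same wells as ATP content by CellTiter-Glo luminescence, normalised to tetra-n-octylammonium bromide and DMSO controls.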

[7] = qHTS assay to identify small molecule agonists of the AP-1 signaling pathway (AID 1159526; calls by dose curve; further: on the % scale 0 is the no-effect control and ±100 the full control effect)
[8] = molecular target: Retinoic acid receptor RXR-alpha (Homo sapiens) (UniProt P19793); experiment: qHTS assay to identify small molecule agonists of the RXR signaling pathway (AID 1159527; calls by dose curve; further: on the % scale 0 is the no-effect control and ±100 the full control effect; nearly all actives have a fitted effect of over 35% in size)
How it was run: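 qHTS of the Tox21 10K library in GeneBLAzer RXR-alpha HEK 293T cells carrying a beta-lactamase reporter […]; 16 hr treatment, 9-cis retinoic acid as agonist control, FRET read-out.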

[9] = qHTS assay to identify small molecule agonists of the RXR signaling pathway - cell viability counter screen (AID 1159529); further: series mostly up to about 77 µM; on the % scale 0 is the no-effect control and ±100 the full control effect; nearly all actives have a fitted effect of over 50% in size
How it was run: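 Cell viability is measured by CellTiter-Glo luminescence, 30 min at room temperature, in wells already read for beta-lactamase. Engineered HEK 293T cells (RXR-alpha-UAS-bla) are dosed 16 hr at 37 C. Tetraoctyl ammonium bromide serves as positive control.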

[10] = qHTS assay to identify small molecule antagonists of the retinoid acid receptor (RAR) signaling pathway - cell viability counter screen (AID 1159551); further: on the % scale 0 is the no-effect control and ±100 the full control effect; nearly all actives have a fitted effect of over 35% in size
How it was run: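 C3RL4 RARE-luciferase cells, 1,000/well, incubated overnight, then dosed with compound plus 1 uM retinol (final). After 6 hr at 37 C, viability read by CellTiter-Glo ATP luminescence following 30 min at room temperature.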

[11] = qHTS assay to identify small molecule antagonists of the vitamin D receptor (VDR) signaling pathway - cell viability counter screen (AID 743225)
How it was run: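 Cells (VDR-UAS-bla HEK 293T) are plated, rested 4 h at 37C, dosed with compound and 3 nM final 1-alpha,25-dihydroxy vitamin D3, and incubated 16 h. Viability is taken from CellTiter-Glo luminescence in the reporter wells.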

[12] = qHTS assay to identify small molecule antagonists of the retinoic acid receptor (RAR) signaling pathway (AID 1159552)
How it was run: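 Quantitative HTS in C3RL4 RARE-luciferase reporter cells. Compounds were added with 1 uM (final) retinol; luminescence was read after 6 hr.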

[13] = qHTS assay to identify small molecule antagonists of the estrogen related receptor (ERR) signaling pathway from Tox21 library - cell viability counter screen (AID 1224834); further: on the % scale 0 is the no-effect control and ±100 the full control effect; nearly all actives have a fitted effect of over 30% in size
How it was run: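 ERR reporter cells, 2,000 per well, rested 6 h, then exposed to compound in DMSO for 17.5 hours at 37 C. Viability read as fluorescence after 30 min with CellTiter-Fluor.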

[14] = qHTS assay to identify small molecule agonists of the retinoic acid receptor (RAR) signaling pathway (AID 1159553); further: on the % scale 0 is the no-effect control and ±100 the full control effect
How it was run: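 C3RL4 RARE-luciferase cells were seeded at 1,000/well and grown overnight at 37 C, then exposed to compounds for 6 hr at 37 C, 5% CO2. Luciferase reagent was added and luminescence was read after 30 min at room temperature.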

Retinoic acid receptor RXR-alpha (Homo sapiens), sequence (P19793 whole entry, looked up): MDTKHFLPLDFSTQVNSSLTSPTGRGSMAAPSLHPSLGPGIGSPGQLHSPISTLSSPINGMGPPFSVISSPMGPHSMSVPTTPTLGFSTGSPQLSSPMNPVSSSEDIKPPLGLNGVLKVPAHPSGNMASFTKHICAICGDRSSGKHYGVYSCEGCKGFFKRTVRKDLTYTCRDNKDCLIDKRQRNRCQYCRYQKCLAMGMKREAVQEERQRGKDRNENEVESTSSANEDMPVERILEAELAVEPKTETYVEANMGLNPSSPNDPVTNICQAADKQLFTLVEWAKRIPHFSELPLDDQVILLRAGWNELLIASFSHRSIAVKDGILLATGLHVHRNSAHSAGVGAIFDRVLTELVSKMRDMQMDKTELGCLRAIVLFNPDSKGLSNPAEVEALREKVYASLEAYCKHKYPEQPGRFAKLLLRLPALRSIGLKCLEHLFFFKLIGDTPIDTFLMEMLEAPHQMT

CCOc1c(N2CCOCC2)cnn(C)c1=O
inactive: outcome [1] | outcome [2] | outcome [3] | outcome [4] | Potency [5] | outcome [6] | outcome [7] | Potency [8] | Potency [9] | outcome [10]

CCCCOCCOC(=O)CCCCCCCCC(=O)OCCOCCCC
inactive: outcome [11] | outcome [1] | outcome [2] | outcome [3] | outcome [4] | Potency [5] | outcome [6] | outcome [7] | Potency [8] | Potency [9] | outcome [10] | Potency [12] | Potency [13]

CCOC(=O)COc1cc(-n2ncc(C(F)(F)F)c(C)c2=O)c(F)cc1Cl
inactive: outcome [11] | outcome [1] | outcome [2] | outcome [3] | outcome [4] | Potency [5] | outcome [6] | outcome [7] | Potency [8] | Potency [9] | outcome [10] | Potency [12] | Potency [13]

CCCCCCCC1CCCC1=O (configuration not stated)
inactive: outcome [11] | outcome [1] | outcome [2] | outcome [3] | outcome [4] | Potency [5] | outcome [6] | outcome [7] | Potency [8] | Potency [9] | outcome [10] | Potency [12] | Potency [13]

C[N+]1(CC2COC(c3ccccc3)(c3ccccc3)O2)CCCCC1 (configuration not stated)
inactive: outcome [11] | outcome [1] | outcome [2] | outcome [3] | activity, negative = cytotoxicity [4] -0.623% [at 19 µM] | activity change, negative = inhibition [5] 7.79% [at 19 µM] | viability change, negative = cytotoxic [6] 0.502% [at 15.8 µM] | activation [7] -1.1% [at 15.8 µM] | activation [8] -0.901% [at 15.8 µM] | activity change, negative = cytotoxicity [9] -2.46% [at 15.8 µM] | activity change, negative = cytotoxicity [10] -0.8% [at 19 µM] | Potency [14] | viability change, negative = cytotoxic [13] 7.36% [at 19 µM]

CC1CCC(CO)CC1 (configuration not stated)
inactive: outcome [11] | outcome [1] | outcome [2] | outcome [3] | outcome [4] | Potency [5] | outcome [6] | outcome [7] | Potency [8] | Potency [9] | outcome [10] | Potency [12] | Potency [13]

C=C(C)C(=O)OCC1CCCO1 (configuration not stated)
inactive: outcome [11] | outcome [1] | outcome [2] | outcome [3] | outcome [4] | Potency [5] | outcome [6] | outcome [7] | Potency [8] | Potency [9] | outcome [10] | Potency [12] | Potency [13]

O=C1CCCCCCCCCCCCCCO1
inactive: outcome [11] | outcome [1] | outcome [2] | outcome [3] | outcome [4] | Potency [5] | outcome [6] | outcome [7] | Potency [8] | Potency [9] | outcome [10] | Potency [12] | Potency [14] | Potency [13]

C1CCC2=NCCCN2CC1
inactive: outcome [1] | outcome [2] | outcome [3] | outcome [4] | Potency [5] | outcome [6] | outcome [7] | Potency [8] | Potency [9]

COc1cccc(OC)c1C(=O)N[C@@H]1C(=O)N2[C@@H]1SC(C)(C)[C@@H]2C(=O)O
inactive: outcome [1] | outcome [2] | outcome [3] | outcome [4] | Potency [5] | outcome [6] | outcome [7] | Potency [8] | Potency [9] | outcome [10] | Potency [13]
